The record followed here is PubChem BioAssay (EPA / NIEHS).

Records with an inconclusive call do not appear. A structure can be active in one record and inactive in another. The source made the active and inactive calls. Rule for the calls: active = hit-call score of the fitted dose curve at least 0.9, where 1 is the maximum; inconclusive = response in the unintended direction; inactive = score below 0.9.

Sequence of human Peripheral-type Benzodiazepine Receptor (PBR), TSPO (gene 706) (P30536 whole entry, looked up): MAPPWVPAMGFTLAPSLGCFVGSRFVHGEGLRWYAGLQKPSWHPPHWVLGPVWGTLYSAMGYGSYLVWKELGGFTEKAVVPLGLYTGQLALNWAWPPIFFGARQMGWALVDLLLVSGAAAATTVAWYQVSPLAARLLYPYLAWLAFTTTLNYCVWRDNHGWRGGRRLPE

One experiment addresses human Peripheral-type Benzodiazepine Receptor (PBR), TSPO (gene 706) (UniProt P30536). The experiment in a line: NVS_MP_hPBR: NovaScreen (NVS) Membrane Protein Assay for human Peripheral-type Benzodiazepine Receptor (PBR) (AID 2283331).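 Note: hits reduce radioligand binding relative to DMSO baseline.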 Put shortly: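 Human colonic cell membranes were incubated with test chemical for 1 hour; radioligand binding was measured by filter-based scintillation counting. Primary screen ran in duplicate at 25 uM, with actives followed in concentration series; loss of signal versus DMSO baseline.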
Usually AC50 stands for the concentration at which the activity in the assay is half-maximal. Consider `CCC(C)(NC(=O)c1cc(Cl)c(C)c(Cl)c1)C(=O)CCl` (configuration not stated), for which the concentration at half-maximal activity (AC50) was 25 µM (active).
As to `CC(C)(C)C(O)C(Oc1ccc(Cl)cc1)n1cncn1` (configuration not stated), the compound was called inactive.
Same read-out and setting: the entry for `COc1nn(CSP(=S)(OC)OC)c(=O)s1` is “inactive”.
In the case of `CC(C)OC(=O)Nc1cccc(Cl)c1`, the half-maximal activity concentration (AC50) was 17.1 µM (active).
The same measure, in the same setting: the same measure for `CCN(CC)C(=O)SCc1ccc(Cl)cc1`: 22.2 µM (active).
For the compound `CNC(=O)CSP(=S)(OC)OC`, the compound was classed as inactive.
Turning to `CCOCN(C(=O)CCl)c1c(C)cccc1CC`, the concentration at half-maximal activity (AC50) was 1.88 µM (active).
On to `COC(=O)c1ccccc1S(=O)(=O)NC(=O)Nc1nc(C)nc(OC)n1`, for which the call was inactive.
For the compound `COP(=S)(OC)Oc1ccc(SC)c(C)c1`, the AC50 is 17.4 µM (active).
On to `O=[N+]([O-])/N=C1\NCCN1Cc1ccc(Cl)nc1`, for which the outcome was inactive.
For `ClC1C(Cl)C(Cl)C(Cl)C(Cl)C1Cl` (configuration not stated), the compound was classed as inactive.
On the same count and under the same terms, the entry for `O=C(O)COc1ccc(Cl)cc1Cl` is “inactive”; for `O=S1OCC2C(CO1)C1(Cl)C(Cl)=C(Cl)C2(Cl)C1(Cl)Cl` (configuration not stated) it is “inactive”; for `CC1(C)C(C=C(Cl)Cl)C1C(=O)OC(C#N)c1ccc(F)c(Oc2ccccc2)c1` (configuration not stated) it is “inactive”.
On the same count and under the same terms, the entry for `O=C(O)CCCOc1ccc(Cl)cc1Cl` is “inactive”.

In the next experiment the target is rat Peripheral-type Benzodiazepine Receptor (PBR), Tspo (gene 24230) (UniProt P16257). The experiment is described as follows: NVS_MP_rPBR: NovaScreen (NVS) Membrane Protein Assay for rat Peripheral-type Benzodiazepine Receptor (PBR) (AID 2283335). Put shortly: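 Radioligand displacement, rat kidney membrane prep, 1 h exposure, filter-based scintillation read; DMSO baseline, loss-of-signal scored. Primary screen at 25 uM in duplicate, actives followed up in concentration series.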
Sequence of rat Peripheral-type Benzodiazepine Receptor (PBR), Tspo (gene 24230) (P16257 whole entry, looked up): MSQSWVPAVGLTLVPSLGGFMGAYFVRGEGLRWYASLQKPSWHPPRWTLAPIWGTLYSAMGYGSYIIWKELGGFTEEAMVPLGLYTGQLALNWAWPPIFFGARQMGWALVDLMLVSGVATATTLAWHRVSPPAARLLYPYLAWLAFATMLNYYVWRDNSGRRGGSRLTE
For the compound `CCC(C)(NC(=O)c1cc(Cl)c(C)c(Cl)c1)C(=O)CCl` (configuration not stated), the AC50 was 0.0105 µM (active).
For the compound `CC(C)(C)C(O)C(Oc1ccc(Cl)cc1)n1cncn1` (configuration not stated), the compound was called inactive.
As to `COc1nn(CSP(=S)(OC)OC)c(=O)s1`, the concentration at half-maximal activity (AC50) is 13.1 µM (active).
Still for that read-out and setting: the figure for `CCCN(CCC)c1c([N+](=O)[O-])cc(C(F)(F)F)cc1[N+](=O)[O-]` is 16.5 µM (active); for `CC(C)OC(=O)Nc1cccc(Cl)c1` it is 4.63 µM (active).
Consider `CCN(CC)C(=O)SCc1ccc(Cl)cc1`, for which the AC50 was 13.5 µM (active).
Regarding `CNC(=O)CSP(=S)(OC)OC`, the outcome was inactive.
In the case of `CCOCN(C(=O)CCl)c1c(C)cccc1CC`, the AC50 is 1.45 µM (active).
Regarding `O=C1c2ccccc2C(=O)N1SC(Cl)(Cl)Cl`, the result was inactive.
As for `COP(=S)(OC)Oc1ccc(SC)c(C)c1`, the AC50 is 4.64 µM (active).
As to `O=[N+]([O-])/N=C1\NCCN1Cc1ccc(Cl)nc1`, the outcome was inactive.
As for `ClC1C(Cl)C(Cl)C(Cl)C(Cl)C1Cl` (configuration not stated), the AC50 was 14.1 µM (active) and the call was inactive.
For `O=[N+]([O-])c1c(Cl)c(Cl)c(Cl)c(Cl)c1Cl`, the outcome was inactive.
The same measure, in the same setting: the same measure for `O=S1OCC2C(CO1)C1(Cl)C(Cl)=C(Cl)C2(Cl)C1(Cl)Cl` (configuration not stated): “inactive”.
Regarding `CC1(C)C(C=C(Cl)Cl)C1C(=O)OC(C#N)c1ccc(F)c(Oc2ccccc2)c1` (configuration not stated), the AC50 is 10.8 µM (active).
Consider `O=C(O)CCCOc1ccc(Cl)cc1Cl`, for which the compound was classed as inactive.
